Holding throughout (experiment): DAPPL (digital affinity profiling via proximity ligation, sequencing); 10 mM Tris-HCl pH 7.5, 50 mM NaCl, 1 mM DTT, 4% glycerol, room temperature, 30 min; GST-TFs on glutathione beads, 16-mer random dsDNA library, 0.1% formaldehyde crosslink after washing; high values mean tight binding
What all share (settings): protein: recombinant; tags: N-terminal GST; dsDNA, one strand shown

One assay deals with T1, FLI1 (Homo sapiens, UniProt Q01543 1-452).
T1 sequence: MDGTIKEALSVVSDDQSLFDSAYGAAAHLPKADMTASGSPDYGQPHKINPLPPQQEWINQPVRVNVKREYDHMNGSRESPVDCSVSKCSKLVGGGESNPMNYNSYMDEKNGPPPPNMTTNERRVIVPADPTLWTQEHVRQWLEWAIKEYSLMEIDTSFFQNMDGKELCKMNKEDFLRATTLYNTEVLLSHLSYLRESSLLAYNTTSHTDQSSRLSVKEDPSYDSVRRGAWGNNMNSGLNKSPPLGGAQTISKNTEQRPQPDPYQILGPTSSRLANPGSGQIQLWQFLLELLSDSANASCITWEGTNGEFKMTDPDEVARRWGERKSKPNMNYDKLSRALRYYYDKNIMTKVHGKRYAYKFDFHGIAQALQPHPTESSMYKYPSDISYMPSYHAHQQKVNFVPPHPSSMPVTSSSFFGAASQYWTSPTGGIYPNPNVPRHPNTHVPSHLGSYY
The procedure, abridged: (§1)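 Pools were built from human transcription factors expressed in yeast as GST fusions, captured on glutathione beads and DNA-barcoded, along with a tag-only sample. Incubation with 200 nmole of a 16-mer random double-stranded DNA library lasted 30 min at room temperature in Tris/NaCl/DTT/glycerol buffer, and was followed by washing, 0.1% formaldehyde crosslinking, proximity ligation, PCR amplification and Illumina NextSeq500 sequencing. Binding signal is the quotient of each hexamer's read frequency for a factor and its frequency for the tag-only sample.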

The target in the next assay is T2, ELK1 (Homo sapiens, UniProt P19419 1-428).
T2 sequence: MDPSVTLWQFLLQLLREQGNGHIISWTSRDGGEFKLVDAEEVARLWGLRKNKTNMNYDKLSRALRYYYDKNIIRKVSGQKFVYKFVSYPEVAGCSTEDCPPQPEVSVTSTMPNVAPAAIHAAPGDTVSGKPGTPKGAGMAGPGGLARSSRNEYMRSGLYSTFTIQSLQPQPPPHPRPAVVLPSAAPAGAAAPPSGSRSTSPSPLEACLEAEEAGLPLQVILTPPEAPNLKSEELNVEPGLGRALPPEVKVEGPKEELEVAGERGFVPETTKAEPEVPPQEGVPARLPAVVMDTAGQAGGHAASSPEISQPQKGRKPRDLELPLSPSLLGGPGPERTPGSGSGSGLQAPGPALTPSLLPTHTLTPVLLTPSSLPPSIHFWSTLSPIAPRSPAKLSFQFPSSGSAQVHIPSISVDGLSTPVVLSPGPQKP
The procedure, abridged: as §1

Another assay addresses T3, ERG (Homo sapiens, UniProt P11308 1-479).
T3 sequence: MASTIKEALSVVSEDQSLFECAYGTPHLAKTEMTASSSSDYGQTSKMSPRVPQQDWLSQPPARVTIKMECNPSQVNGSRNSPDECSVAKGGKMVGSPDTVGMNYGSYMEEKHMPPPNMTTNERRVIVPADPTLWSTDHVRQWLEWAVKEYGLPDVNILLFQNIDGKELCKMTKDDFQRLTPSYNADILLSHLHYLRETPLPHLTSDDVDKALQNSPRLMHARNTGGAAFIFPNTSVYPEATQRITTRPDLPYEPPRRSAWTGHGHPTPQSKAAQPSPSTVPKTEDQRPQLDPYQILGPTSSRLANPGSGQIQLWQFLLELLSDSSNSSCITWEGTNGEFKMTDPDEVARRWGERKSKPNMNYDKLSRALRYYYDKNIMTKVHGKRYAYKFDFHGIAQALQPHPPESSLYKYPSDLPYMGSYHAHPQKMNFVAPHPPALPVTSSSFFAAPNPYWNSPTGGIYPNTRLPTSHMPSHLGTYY
The procedure, abridged:
as §1

The target in a further assay is T4, EHF (Homo sapiens, UniProt Q9NZC4 1-300).
T4 sequence: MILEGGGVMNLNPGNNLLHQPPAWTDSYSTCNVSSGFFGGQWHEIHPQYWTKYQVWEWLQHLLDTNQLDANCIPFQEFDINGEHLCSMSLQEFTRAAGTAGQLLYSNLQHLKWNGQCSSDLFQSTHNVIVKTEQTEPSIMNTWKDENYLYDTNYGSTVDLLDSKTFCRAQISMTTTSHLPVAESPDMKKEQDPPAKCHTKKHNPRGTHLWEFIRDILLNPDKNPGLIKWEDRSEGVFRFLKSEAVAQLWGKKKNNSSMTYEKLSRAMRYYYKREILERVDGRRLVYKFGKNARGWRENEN
Summed up: as §1

The target in another assay is SPI1 (Homo sapiens, UniProt P17947 1-270). Summed up: as §1
Another assay deals with SPIB (Homo sapiens, UniProt Q01892 1-262). The procedure, abridged:
as §1

For the next assay, the target named is T5, FEV (Homo sapiens, UniProt Q99581 1-238).
T5 sequence: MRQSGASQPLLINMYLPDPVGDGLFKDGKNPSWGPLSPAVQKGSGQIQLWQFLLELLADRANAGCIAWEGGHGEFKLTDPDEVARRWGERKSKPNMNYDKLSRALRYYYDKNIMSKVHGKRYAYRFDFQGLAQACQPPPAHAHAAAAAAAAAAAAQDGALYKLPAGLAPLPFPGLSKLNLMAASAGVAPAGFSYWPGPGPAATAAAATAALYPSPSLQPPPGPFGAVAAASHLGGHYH
The procedure, abridged:
as §1

For the next assay, the target named is ETV5 (Homo sapiens, UniProt P41161 1-510). The procedure, abridged: as §1
Chain of ETV5 (P41161 whole entry): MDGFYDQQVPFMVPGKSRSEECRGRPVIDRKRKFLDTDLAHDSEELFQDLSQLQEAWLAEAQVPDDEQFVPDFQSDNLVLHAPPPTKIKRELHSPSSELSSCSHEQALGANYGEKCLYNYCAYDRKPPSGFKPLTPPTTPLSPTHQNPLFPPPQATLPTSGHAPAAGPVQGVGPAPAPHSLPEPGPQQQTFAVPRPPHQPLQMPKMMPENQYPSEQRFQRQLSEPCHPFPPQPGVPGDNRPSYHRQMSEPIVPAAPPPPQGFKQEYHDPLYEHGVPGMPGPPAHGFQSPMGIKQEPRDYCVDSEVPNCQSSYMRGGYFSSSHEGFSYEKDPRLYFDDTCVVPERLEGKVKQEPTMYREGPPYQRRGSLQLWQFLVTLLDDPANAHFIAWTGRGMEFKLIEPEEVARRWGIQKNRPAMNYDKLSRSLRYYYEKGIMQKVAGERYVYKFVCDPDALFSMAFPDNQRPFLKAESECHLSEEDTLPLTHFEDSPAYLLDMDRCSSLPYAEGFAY
The target in another assay is T6, SPIC (Homo sapiens, UniProt Q8N5J4 1-248).
T6 sequence: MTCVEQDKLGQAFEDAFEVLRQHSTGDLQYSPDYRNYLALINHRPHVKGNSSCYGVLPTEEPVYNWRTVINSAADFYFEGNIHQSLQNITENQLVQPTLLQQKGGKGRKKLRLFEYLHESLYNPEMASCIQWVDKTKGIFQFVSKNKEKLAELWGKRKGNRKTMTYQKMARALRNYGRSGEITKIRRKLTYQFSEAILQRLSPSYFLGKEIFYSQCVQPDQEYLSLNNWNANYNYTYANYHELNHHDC
Summed up: as §1

Another assay concerns the target ELF4 (Homo sapiens, UniProt Q99607 1-663). The procedure, abridged: as §1
The target in another assay is ETV1 (Homo sapiens, UniProt P50549 1-477). The procedure, abridged:
as §1

Another assay deals with T7, ETV3L (Homo sapiens, UniProt Q6ZN32 1-361).
T7 sequence: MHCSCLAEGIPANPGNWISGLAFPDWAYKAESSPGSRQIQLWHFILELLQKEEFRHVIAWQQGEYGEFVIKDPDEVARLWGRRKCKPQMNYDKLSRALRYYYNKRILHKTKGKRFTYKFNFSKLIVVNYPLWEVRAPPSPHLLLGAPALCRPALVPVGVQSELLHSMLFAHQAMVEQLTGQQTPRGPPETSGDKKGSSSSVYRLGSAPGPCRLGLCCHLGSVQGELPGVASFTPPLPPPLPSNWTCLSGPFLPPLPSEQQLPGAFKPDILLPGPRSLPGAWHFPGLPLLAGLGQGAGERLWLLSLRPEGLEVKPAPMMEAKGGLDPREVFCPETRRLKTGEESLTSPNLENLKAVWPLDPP
The procedure, abridged: as §1

Another assay has as its target T8, ELF5 (Homo sapiens, UniProt Q9UKW6-2 1-255).
T8 sequence: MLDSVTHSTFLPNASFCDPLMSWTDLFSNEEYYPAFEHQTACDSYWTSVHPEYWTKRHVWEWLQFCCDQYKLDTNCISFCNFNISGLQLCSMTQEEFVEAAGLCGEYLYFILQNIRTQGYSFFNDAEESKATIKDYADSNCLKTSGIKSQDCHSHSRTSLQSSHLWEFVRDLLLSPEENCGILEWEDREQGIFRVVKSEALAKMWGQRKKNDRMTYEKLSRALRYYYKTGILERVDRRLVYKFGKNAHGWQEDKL
Summed up: as §1

The target in a further assay is T9, ETV3 (Homo sapiens, UniProt P41162-2 1-143).
T9 sequence: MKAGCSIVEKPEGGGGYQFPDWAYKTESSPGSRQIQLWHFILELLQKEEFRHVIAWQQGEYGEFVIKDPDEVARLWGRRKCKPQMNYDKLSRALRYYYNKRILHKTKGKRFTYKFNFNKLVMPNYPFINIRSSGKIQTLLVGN
Summed up: as §1

A further assay addresses ETV6 (Homo sapiens, UniProt P41212 1-452). The procedure, abridged:
as §1

Chain of ETV1 (P50549 whole entry): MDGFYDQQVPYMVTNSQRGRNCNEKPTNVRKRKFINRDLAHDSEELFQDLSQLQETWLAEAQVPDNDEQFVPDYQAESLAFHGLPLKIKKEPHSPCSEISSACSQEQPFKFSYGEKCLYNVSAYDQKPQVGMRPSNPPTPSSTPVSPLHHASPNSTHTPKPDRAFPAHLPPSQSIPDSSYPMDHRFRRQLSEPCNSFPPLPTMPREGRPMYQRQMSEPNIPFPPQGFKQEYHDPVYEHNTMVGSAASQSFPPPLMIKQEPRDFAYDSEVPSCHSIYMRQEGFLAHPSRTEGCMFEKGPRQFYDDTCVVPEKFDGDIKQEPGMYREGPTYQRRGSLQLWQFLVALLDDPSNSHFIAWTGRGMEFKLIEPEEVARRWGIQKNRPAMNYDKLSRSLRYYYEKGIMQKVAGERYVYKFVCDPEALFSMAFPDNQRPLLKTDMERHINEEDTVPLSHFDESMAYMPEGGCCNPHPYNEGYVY
Chain of SPIB (Q01892 whole entry): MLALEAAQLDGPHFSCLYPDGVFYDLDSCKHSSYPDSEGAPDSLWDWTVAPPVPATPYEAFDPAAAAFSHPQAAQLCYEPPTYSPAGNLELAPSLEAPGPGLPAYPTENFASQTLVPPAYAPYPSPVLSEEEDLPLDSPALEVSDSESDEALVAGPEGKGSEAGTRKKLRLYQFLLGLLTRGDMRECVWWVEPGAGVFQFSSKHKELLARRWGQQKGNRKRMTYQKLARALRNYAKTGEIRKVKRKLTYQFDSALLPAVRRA
Chain of ETV6 (P41212 whole entry): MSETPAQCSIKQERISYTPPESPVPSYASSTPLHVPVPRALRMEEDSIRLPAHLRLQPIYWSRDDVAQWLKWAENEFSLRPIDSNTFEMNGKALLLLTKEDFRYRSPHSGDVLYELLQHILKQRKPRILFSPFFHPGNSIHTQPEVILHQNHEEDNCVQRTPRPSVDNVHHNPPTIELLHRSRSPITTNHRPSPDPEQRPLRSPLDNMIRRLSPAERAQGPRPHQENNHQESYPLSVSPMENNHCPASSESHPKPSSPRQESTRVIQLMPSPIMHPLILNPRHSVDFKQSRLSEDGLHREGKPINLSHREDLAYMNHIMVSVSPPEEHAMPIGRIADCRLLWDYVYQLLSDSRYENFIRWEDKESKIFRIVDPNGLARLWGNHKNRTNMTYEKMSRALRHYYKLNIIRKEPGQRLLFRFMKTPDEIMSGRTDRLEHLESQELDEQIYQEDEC
Chain of ELF4 (Q99607 whole entry): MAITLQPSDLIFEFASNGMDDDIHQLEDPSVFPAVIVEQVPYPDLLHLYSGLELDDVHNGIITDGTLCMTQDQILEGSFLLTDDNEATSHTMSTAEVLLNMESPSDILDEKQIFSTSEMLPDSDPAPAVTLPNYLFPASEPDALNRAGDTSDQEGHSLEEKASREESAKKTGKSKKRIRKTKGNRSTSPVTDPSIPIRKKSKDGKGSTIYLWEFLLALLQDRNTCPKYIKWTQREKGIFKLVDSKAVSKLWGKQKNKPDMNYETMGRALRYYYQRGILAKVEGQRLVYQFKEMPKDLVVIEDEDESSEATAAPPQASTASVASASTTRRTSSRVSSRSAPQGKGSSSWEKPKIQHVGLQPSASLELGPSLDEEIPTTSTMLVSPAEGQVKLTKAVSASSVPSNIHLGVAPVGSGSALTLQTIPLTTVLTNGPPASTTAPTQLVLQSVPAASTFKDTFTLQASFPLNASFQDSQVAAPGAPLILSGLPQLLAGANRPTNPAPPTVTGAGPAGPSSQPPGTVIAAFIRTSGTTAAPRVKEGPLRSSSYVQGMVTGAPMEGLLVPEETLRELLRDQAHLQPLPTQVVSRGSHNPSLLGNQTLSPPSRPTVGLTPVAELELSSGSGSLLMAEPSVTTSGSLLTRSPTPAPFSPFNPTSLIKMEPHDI

For AGTGAC, the binding signal was 1.07 fold enrichment (6-mer frequency, TF over GST control) in the assay with FLI1; 1 fold enrichment (6-mer frequency, TF over GST control) with ELK1; 1.1 fold enrichment (6-mer frequency, TF over GST control) in the assay with ERG; 1.08 fold enrichment (6-mer frequency, TF over GST control) with EHF; 1.33 fold enrichment (6-mer frequency, TF over GST control) with SPI1; 1.04 fold enrichment (6-mer frequency, TF over GST control) in the assay with SPIB. The binding signal with FEV is 1.11 fold enrichment (6-mer frequency, TF over GST control); in the assay with ETV5 it was 1.05 fold enrichment (6-mer frequency, TF over GST control); with SPIC, 1.04 fold enrichment (6-mer frequency, TF over GST control); in the assay with ELF4, 1.05 fold enrichment (6-mer frequency, TF over GST control); with ETV1 it was 1.03 fold enrichment (6-mer frequency, TF over GST control); with ETV3L, 1.1 fold enrichment (6-mer frequency, TF over GST control). Moreover, the binding signal is 1.11 fold enrichment (6-mer frequency, TF over GST control) with ELF5; 1.1 fold enrichment (6-mer frequency, TF over GST control) with ETV3; 1.11 fold enrichment (6-mer frequency, TF over GST control) in the assay with ETV6.

These data come from PMC7862700, “An all-to-all approach to the identification of sequence-specific readers for epigenetic DNA modifications on cytosine”.
